GCN5L2 inh: GCN5L2 (KAT2A) acetyltransferase inhibition. hit rate 0.21% among 390,000. AID 504327. Potency, µM (highest dose often 58.9 µM), for inactives: top-dose activity change, negative = inhibition, actives largely listed as inhibitors. GCN5L2 HAT assay, ThioGlo1 CoA-SH fluorescence. Q92830
Target sequence (Q92830 whole entry, looked up): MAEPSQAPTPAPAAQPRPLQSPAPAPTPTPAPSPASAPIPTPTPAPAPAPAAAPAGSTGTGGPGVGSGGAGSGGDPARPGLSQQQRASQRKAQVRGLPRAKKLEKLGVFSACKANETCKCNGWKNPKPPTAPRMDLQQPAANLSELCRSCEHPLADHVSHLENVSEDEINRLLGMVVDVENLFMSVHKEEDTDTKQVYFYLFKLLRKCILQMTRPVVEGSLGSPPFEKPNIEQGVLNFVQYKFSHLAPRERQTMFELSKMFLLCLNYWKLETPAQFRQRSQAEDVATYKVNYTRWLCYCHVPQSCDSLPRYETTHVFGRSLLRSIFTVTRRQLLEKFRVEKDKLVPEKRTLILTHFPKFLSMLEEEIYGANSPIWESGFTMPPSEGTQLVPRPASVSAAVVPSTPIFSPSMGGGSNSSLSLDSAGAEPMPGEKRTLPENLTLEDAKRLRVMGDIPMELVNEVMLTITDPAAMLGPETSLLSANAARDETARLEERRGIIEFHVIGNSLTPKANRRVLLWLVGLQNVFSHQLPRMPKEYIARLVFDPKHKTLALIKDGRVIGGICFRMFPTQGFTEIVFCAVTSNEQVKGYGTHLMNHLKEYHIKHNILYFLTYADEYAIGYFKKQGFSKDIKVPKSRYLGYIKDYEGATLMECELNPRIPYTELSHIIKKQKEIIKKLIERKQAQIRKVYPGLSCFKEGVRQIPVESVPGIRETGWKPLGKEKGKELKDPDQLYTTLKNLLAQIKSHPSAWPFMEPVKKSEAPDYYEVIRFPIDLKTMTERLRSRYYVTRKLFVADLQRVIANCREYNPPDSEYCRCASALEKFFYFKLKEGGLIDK
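Preincubate 20nM GCN5L2 with compound 15 min, RT → add 50uM ThioGlo1 + 75uM H3(1-25) + 70uM acetyl-CoA → read fluorescence 0 and 20 min. Primary qHTS; fluorescent artifacts likely.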
DT40 TDP1 CPT: growth inhibition of DT40 Tdp1-/-;hTDP1 cells with camptothecin (screen for TDP1 inhibitors); chicken DT40 Tdp1-/-;hTDP1 cells + 20 nM CPT, ATP luminescence, 48 h; Potency, µM (doses to about 46.2 µM), inactives show at the top dose activity change, negative = growth inhibition, hits mostly inhibitors; hit rate 12% among 420,000; AID 686979; further: nearly all actives have a fitted effect of over 55% in size
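Chicken DT40 Tdp1-/- cells complemented with human TDP1, 400 cells/well, exposed to compounds plus 20 nM camptothecin for at least 48 h at 37 C; viability read as ATP content by CellTiter-Glo luminescence.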
VDR inhibitor: inhibitors of human vitamin D receptor; Potency, µM, for inactives: max response, negative = inhibition, most hits filed as inhibitors; P11473; hit rate 0.93% among 400,000; VDR-SRC2-3 peptide fluorescence polarization, 2 h
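After 23 nl compound addition and a short centrifugation, plates sat for 2 hours at ambient temperature; polarization of fluorescence then indicated loss of VDR binding to peptide SRC2-3.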
PLK1 PBD block: inhibitors of human PLK1 polo-box domain binding; P53350; Plk1 PBD binding of FITC phosphopeptide, fluorescence polarization; Potency, µM, for the others: max response, negative = inhibition, usual class: inhibitors; hit rate 2.8% among 360,000; AID 720504; further: series mostly up to about 57 µM; nearly all actives have a fitted effect of over 65% in size
TDP1 cell noCPT: qHTS for Inhibitors of human tyrosyl-DNA phosphodiesterase 1 (TDP1): qHTS in cells in absence of CPT; DT40 Tdp1-/- hTDP1 cells, no CPT, ATP luminescence, 48 h; Potency, µM (series often up to 46.2 µM), for inactives: at the highest dose activity change, negative = growth inhibition, usual class: inhibitors; hit rate 15% among 420,000; further: nearly all actives have a fitted effect of over 55% in size
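Luminescent ATP content (CellTiter-Glo) served as the growth readout. Knockout chicken DT40 cells expressing human TDP1 were exposed to compounds without camptothecin for a minimum 48 hr at 37 °C.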
TDP1 block: TDP1 (human) enzyme inhibition | recombinant TDP1, AlphaScreen DNA substrate cleavage | Potency, µM (series often up to 130 µM), without a hit: at the highest dose activity change, negative = inhibition, actives largely listed as inhibitors | hit rate 0.28% among 350,000 | AID 485290; further: nearly all actives have a fitted effect of over 40% in size
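Steps: enzyme plus compound, 15 min RT; add biotin/phosphotyrosine-FITC oligonucleotide (15 nM final), react 5 min; add donor/acceptor beads (10 ug/ml final), 10 min; read AlphaScreen. Tdp1 at 1 nM final.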
The depositor's hits bear a star; u = inconclusive; x = not tested or not shown; [ ] = remark or other dose. Most compounds without a hit are left out; they make up all but 18% or so of the library. The call rests on the fitted dose curve; in most records, active means well fitted curve in the direction sought with a large enough effect; inconclusive means small, poorly fitted or top-dose-only effect, or another doubt; inactive means no such curve, though single readings can be large; an effect the other way counts as inactive or inconclusive. On the % scale 0 is the no-effect control and ±100 the full control effect; potency means the concentration at half of the fitted maximal effect.

SMILES	GCN5L2 inh	DT40 TDP1 CPT	VDR inhibitor	PLK1 PBD block	TDP1 cell noCPT	TDP1 block
O=C(CCc1ccccc1)N(Cc1cccnc1)c1nc2c(F)cc(F)cc2s1	-4%	u	9%	x	u	0%
CCCCN1C(=O)/C(=C2\SC(N3CCCCC3)=NC2=O)c2ccccc21	-13%	23µM*	-22%	24µM*	u	14%
Cc1ccc2nc(COc3ccccc3NC(=O)c3ccc(F)cc3)cc(=O)n2c1	1%	16%	5%	x	-8%	5%
CCC(C)(C)C1CCC2(CC1)NC(=O)N(CC(=O)N1CCN(C(=O)c3ccco3)CC1)C2=O (stereo not drawn)	3%	-29%	-2%	-5%	-4%	-1%
CCn1c(NCc2ccco2)nc2ccccc21	-11%	4%	-18%	4%	2%	0%
CC(C)CNC(=S)N1CCN(c2nc(-c3ccc(Cl)cc3)cs2)CC1	-4%	u	23%	-1%	16µM*	x
CCOC(=O)C1(CCc2ccccc2)CCN(Cc2nccn2CC)CC1	0%	u	-5%	5%	18µM*	x
OC1COCOC1C(O)C1OCOCC1O (stereo not drawn)	x	1%	-1%	-5%	4%	x
Cc1ccc(NC(=O)C2CCCN(C(=O)c3ccc(Cl)cc3)C2)c(C)c1 (stereo not drawn)	-3%	0%	-2%	-1%	-10%	7%
O=C(Nc1nnc(SCc2ccccn2)s1)C1CC(=O)N(c2ccc(F)cc2)C1 (stereo not drawn)	-20%	-13%	-10%	-18%	-18%	4%
COc1ccccc1NC(=O)NC1(C(=O)N2CCN(C)CC2)CCCCC1	-3%	5%	-2%	2%	-4%	6%
Cc1cc(S(=O)(=O)N2CCN(Cc3noc(CCC(=O)N4CCCCC4)n3)CC2)ccc1F	1%	16µM*	3%	x	u	6%
Cn1cc(-c2nc3cnc(Oc4ccccc4)nc3n(Cc3cccs3)c2=O)c2ccccc21	-10%	-15%	-3%	x	-4%	x
CC(=O)c1c(C)n(-c2cccc(Cl)c2)c2ccc(OC(=O)c3ccccc3)cc12	-2%	u	-21%	x	29µM*	-2%[12.3 µM]
CC(C)c1nc2ccc(C(=O)NCc3ccc(N(C)C)cc3)cc2o1	-5%	12%	12%	x	-14%	2%
COc1ccc(C(=O)NC(=S)NNC(=O)c2ccccc2O)cc1	-2%	15µM*	-1%	-12%	12µM*	x
COc1ccc2c(c1)CC(N1CCN(C)CC1)c1cc(OC)ccc1S2 (stereo not drawn)	x	u	8%	-4%	u	x
Cc1cc(CN(Nc2ccccc2)c2ccccc2)cc(C)n1	x	u	x	-4%	15µM*	x
CCOc1ccc(CC(=O)Nc2c(C(=O)Nc3ccc(OC)cc3OC)oc3ccccc23)cc1	4%	u	-11%	x	u	-4%
CCC1(C)CC2(CCCN(CCC(O)(c3ccccc3)c3ccccc3)C2)CCO1 (stereo not drawn)	-1%	u	-8%	-4%	15µM*	x
O=C(NN=Cc1ccccc1O)C(O)(c1ccccc1)c1ccccc1	x	23µM*	-10%	3%	8.2µM*	x
COc1cc(-c2ccc(C(F)(F)F)cn2)cc2c1OCCN(S(=O)(=O)C[C@]13CC[C@H](CC1=O)C3(C)C)C2	x	-8%[9.04 µM]	x	x	-25%	x
Cc1ccc(NC(=S)NCC23C=CC(O2)C2C(=O)N(c4ccc(C)cc4)C(=O)C23)cc1 (stereo not drawn)	-7%	18µM*	u	-10%	u	10%
Cc1ccc(C)c2[nH]c(=O)c(CCNC(=O)c3cc4ccccc4o3)cc12	-1%	18µM*	8%	3%	21µM*	2%
Cc1cc(NC(=O)CS(=O)(=O)Cc2ccccc2)no1	4%	6%	1%	-3%	-19%	1%
SMILES	GCN5L2 inh	DT40 TDP1 CPT	VDR inhibitor	PLK1 PBD block	TDP1 cell noCPT	TDP1 block
O=c1c2cccnc2n(Cc2ccccc2F)c(=O)n1Cc1ccccc1Cl	-7%	-9%	-9%	x	-27%	3%
Cc1ccc(O)c(NC(=O)CCSc2nc(-c3ccco3)cc(C(F)(F)F)n2)c1	-6%	u	-9%	x	18µM*	-5%
Cc1ccc2c(c1)COc1c3ccc(C(=O)N[C@@H](CO)C(C)C)cc3nn1-2	7%	23µM*	-5%	-14%	18µM*	-7%
COc1ccccc1-c1cc(C(=O)N2CCN(c3ccccc3)CC2)no1	-11%	u	-6%	-3%	-13%	1%
CN(C)c1ccc(C(CNS(=O)(=O)c2ccc(F)cc2)c2c[nH]c3ccccc23)cc1 (stereo not drawn)	-11%	u	-10%	-19%	15µM*	12%
CC(C)C1C(=O)N(Cc2cn(CC3CCCCC3)nn2)CCS(=O)(=O)N1Cc1ccc(-c2ccc(Cl)nc2)cc1 (stereo not drawn)	x	15µM*	x	4%	10µM*	x
COc1cccc(C2=CC(=O)CC(c3ccco3)C2)c1 (stereo not drawn)	x	u	u	-15%	x	x
CC(C)CCNC(=O)CN(Cc1ccccc1)C(=O)CCC(=O)Nc1ccccn1	-1%	-9%	4%	0%	-20%	2%
COc1ccccc1Nc1cc(C)nc(Nc2ccccc2OC)n1	-10%	21µM*	1%	6%	23µM*	0%
Cn1c(C(=O)NC2CCCCC2)cc2c(=O)n(C)c3ccccc3c21	-4%	u	-8%	-3%	16µM*	0%
NC(N)=NC(N)=Nc1ccc(SC(F)(F)F)cc1	1%	10µM*	u	-14%	9.2µM*	5%
COC(=O)N1CCC2(CCN(C(=O)Nc3ccc(OC)cc3)CC2)CC1	-2%	6%	3%	x	-13%	x
OC[C@@H]1CN(Cc2cccs2)C[C@H](n2cnc3c(N4CCN(c5ccccc5)CC4)ncnc32)O1	x	23µM*	x	-2%	u	x
c1ccc(Nc2scc(-c3ccccc3)[n+]2Cc2ccco2)cc1	-6%	16µM*	-19%	-3%	23µM*	8%
CC(C)N(C(=O)CSc1ncnc2sc(-c3ccccc3)cc12)C(C)C	-4%	u	12%	-9%	15µM*	-1%
CCOC(=O)CSc1cc(C)c(C#N)c2nc3ccccc3n12	-14%	u	-22%	-15%	23µM*	3%
COCCn1c(SCC(=O)Nc2cc(C)on2)nc2c(c1=O)SC(C)C2 (stereo not drawn)	29%	-29%	2%	-3%	u	x
Cc1ccc(CNC(=O)C2(C)CCN2C(=O)Cc2ccc(-c3ccccc3)cc2)cc1 (stereo not drawn)	x	u	x	-1%	23µM*	x
